# Screen size: about 31,000 sequences; about 1,400 (4.5%) were called active. This is one part of a sample in which actives are shown more often than they occur. Unmarked numbers belong to inactive results.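 Rule for the calls: active = median seed-adjusted z-score above 1 or below -1; inactive = the rest.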
# Assay: Novel Modifiers of Survival Motor Neuron (SMN) Protein: Gene Identification via Genome-wide siRNA Screen;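 note: luminescence tracks full-length SMN protein made from the SMN2 reporter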
# Conditions: HEK293T SMN2-luciferase reporter, siRNA knockdown, 72 h; actives lie on both sides
# How it was run: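 HEK293T cells stably expressing an SMN2 splicing/cDNA-luciferase reporter were reverse-transfected with a druggable-genome siRNA library and read by luminescence at 72 hours; hits defined by MAD score above 1.0 or below -1.0.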
row,Sequence,median seed-adjusted z-score
1,GAAUGUCCCUUUAACUGCATT against NFXL1,0.118
2,CUGUGAGAAUUGUUGCUCUTT against TRIP6,1.03 (active)
3,GCACUUUACCAUUAGACAATT against LDB2,-0.0847
4,GCAUGGAAGUGUACGAGUATT against THBS3,0.429
5,GCUCGGUGGAAAAACGUGATT against SCN3A,-0.0556
6,GGCAUUACGUUUCUAGGUATT against AQP6,0.008
7,GGAGAAGGAUGGAACUCUUTT against SPATA21,-1.03 (active)
8,CAGUUGCAACUCUUCGUGATT against ALB,-0.153
9,CCAUGUUACCAUACAAUAATT against MXD1,-0.763
10,AGAUAAGGAUGAAUUGAUATT against KLRB1,-0.44
11,GAGUCACAUUUGAGGUUCATT against CSF2RA,-0.227
12,GACUCUUCUGACUAACAUATT against DACH1,0.562
13,GCAACCACCUAUAUCCUCATT against P2RY10,-0.432
14,ACUUUGCCUUCAAGCUCUATT against SERPINA13,-0.403
15,GGAGGUUUGUAGAAUAUGUTT against XYLT1,-0.274
16,GCCUUGAUGCUGAUCAUCATT against MEP1B,1.46 (active)
17,GCCUAGAAUUUGUAUCCCATT against ATXN2,0
18,GGAUAGUGAGGAUAAGGAATT against PPP1R15A,0.539
19,GGACCGAAGUCAAUGGUUUTT against SMC2,-0.052
20,CAGACUAAACUAUAGCGAUTT against SENP6,-1.03 (active)
21,CAUUAACCAGUGAACGCAATT against AADAT,0.0891
22,AGAACAUCCUGAUAGACCUTT against PIM2,0.00597
23,GGAGAUGUAUUGGUGAGAATT against CYP3A5,0.0516
24,GCCGUGACCUACUUCAUCATT against SLC29A4,0.0192
25,GUAAGUCCCUUUAUUCACATT against GFRA4,-1.59 (active)
26,CAAACCUAACUAUACAUAATT against ZNF107,0.0761
27,GAGUACAUGUACUACCUGATT against RFX1,0.818

row,Sequence,median seed-adjusted z-score
1,CCAAUGCCCAGAUUAUGUATT against CELSR2,-0.493
2,GCAUUAGUCUGACAGUACATT against MRGPRX3,-0.175
3,CUACAGCCUAUAUAUGAAATT against FCRL1,-0.873
4,CAGAGGAGCUACAAAAGUATT against MX1,-1.49 (active)
5,GAAACGUGGUGAGACCUCATT against PRKX,0.0341
6,CUGUAUGGGUGGUCAAUCATT against ABCA1,-1.27 (active)
7,GCUGUUGACUCACAAUGAUTT against GCLM,0.0509
8,GAAGCAGAGGACAACAUGATT against SNRPD3,-2.69 (active)
9,CCGAGUAGCUGAAAUUGUUTT against BCL2L14,-0.859
10,CAGAGUCUUUCAUUCGAAUTT against SPATA5,-1.04 (active)
11,GUCCCGCAGAUUCAACAAATT against SSBP3,0.00592
12,CCAUGUUCAGUUCCAAGGATT against CORO1A,0.569
13,CAGCAUACAUGUUUAGUGATT against TRPC6,-0.527
14,AGAACGUGCUCUUCGCUCATT against PRKAR1B,-0.0406
15,GAAUCGUUGUCAGAGCCUUTT against LMNB1,0.0619
16,GCUUCUUCGAGAAACAGAATT against RBMY1F,0.2
17,GAACUGGGCGAGUAUUACATT against SUPT5H,-4.02 (active)
18,CCGUAUUUCUAGUUCCCUUTT against ZNF442,1.06 (active)
19,GCAAGGACCCAACAACCAATT against TTC9,-0.173
20,GGCACGUUUUACGACAGAATT against CHEK2,0.585
21,AGGGCUUCUUGAAUCUCUATT against GSTO2,0.142
22,GGUCUUUGAUGCGAAGUUATT against DOCK2,0.151
23,CUGAUAAAGUGGGUCAACATT against TNFRSF10B,0.064
24,GAUCUGCAUCAAUACUGAATT against FBLN5,-0.0832
25,CCACCGAUUUGAUCCCAAATT against NAPSA,-0.336
26,ACUAGCCUGUGGAGCAAGATT against HBE1,-0.425
27,CAACCUAUCAUAUCUGUUUTT against SLC22A16,0.0878

# — PubChem BioAssay AID1347426 (Functional Genomics Laboratory (NCATS/FGL), 2020)
